# A selection: hits, their analogues and other compounds. The true share with any hit is near 2.3%.
# CHRM1 antagonist = antagonists of human M1 muscarinic receptor; P11229; CHO-K1 hM1, Fluo-8 calcium fluorescence, ACh EC80 antagonist; inhibition, % at 3 µM; 360,000 tested, 1.3% active;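 active means percent inhibition above its own plate's cutoff, namely the mean of that plate's compound wells plus 3 SD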;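 further: peak over basal fluorescence ratio during 140 s after agonist addition; 0% = ACh EC80 plus DMSO and 100% = DMSO alone without agonist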
# Target sequence (P11229 whole entry, looked up): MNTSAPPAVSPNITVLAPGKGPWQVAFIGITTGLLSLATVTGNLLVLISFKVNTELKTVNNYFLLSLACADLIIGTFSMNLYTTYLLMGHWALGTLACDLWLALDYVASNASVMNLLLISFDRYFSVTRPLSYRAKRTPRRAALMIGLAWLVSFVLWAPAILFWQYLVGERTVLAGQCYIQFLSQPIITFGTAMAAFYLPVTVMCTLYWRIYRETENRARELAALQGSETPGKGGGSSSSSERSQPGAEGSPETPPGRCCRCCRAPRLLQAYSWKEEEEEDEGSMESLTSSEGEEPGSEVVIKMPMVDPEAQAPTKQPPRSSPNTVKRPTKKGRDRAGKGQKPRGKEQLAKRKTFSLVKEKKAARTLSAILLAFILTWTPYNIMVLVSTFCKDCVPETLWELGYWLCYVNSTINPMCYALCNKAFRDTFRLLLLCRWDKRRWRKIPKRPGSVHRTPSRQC
# CHRM1 PAM = potentiates human M1 receptor response to acetylcholine; P11229; CHO-K1 hM1, Fluo-8 calcium fluorescence, ACh EC20; 0% = ACh EC20, 100% = maximal ACh; activation, % at 3 µM; 360,000 tested, 0.088% active; AID 588819; in the data active means activation above about 19%, passing the limit was not always enough
# CHRM1 agonist = agonists of human M1 muscarinic receptor | activation, % at 3 µM | 360,000 tested, 0.33% active | CHO-K1 hM1, Fluo-8 calcium fluorescence, agonist mode; 0% DMSO, 100% acetylcholine EC100 | P11229;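 active means activation above the run's mean compound activation plus 3 SD, cut at about 16% in these data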;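 further: peak over basal fluorescence ratio within a 140 s kinetic read after compound addition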
# M1 PAM parental = counter-screen for M1 PAMs: effect in parental CHO-K1 cells; ATP EC20, Fluo-8 calcium fluorescence; 0% at ATP EC20, 100% at ATP max; activation, % at 3 µM; 360,000 tested, 0.02% active;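 active means activation above the run cutoff, the mean activation of all test compounds plus 3 SD, cut at about 40% in these data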;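 further: peak over basal fluorescence ratio in a 140 s read after ATP addition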
# CHO-K1 Ca antag = nonselective inhibitor or artifact in parental CHO-K1 cells; ATP-induced calcium, Fluo-8 fluorescence; inhibition, % at 3 µM; 360,000 tested, 0.6% active; AID 602250;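 active means inhibition above a per-plate cutoff, the plate's mean sample inhibition plus 3 SD, cut at about 24% in these data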;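 further: 0% = DMSO plus EC80 ATP and 100% = DMSO alone without ATP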
# M1 ag parental = counter-screen for M1 agonists: effect in parental CHO-K1 cells; 360,000 tested, 0.48% active; activation, % at 3 µM; Fluo-8 calcium fluorescence; scaled to maximal ATP response, vehicle zero; AID 602248; in the data active means activation above about 15%;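 further: untransfected CHO-K1 host cells lacking M1 receptor as counterscreen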
# Starred values were filed as active, the others as inactive.
SMILES,CHRM1 antagonist,CHRM1 PAM,CHRM1 agonist,M1 PAM parental,CHO-K1 Ca antag,M1 ag parental
CC1=CC(=O)C(C(C)C)=C/C1=N/OS(=O)(=O)c1ccccc1,61*,-17,5,-20,50*,20*
O=C1C(Cl)=C(N2CCCCCC2)C(=O)N1c1ccccc1,36*,-17,-4,-4,3,0
Brc1ccc(CNc2ccc3ncccc3c2)cc1,36*,-16,-2,-8,19,9
O=C(/C=C/c1cc(Br)ccc1F)OCC(=O)N1CCOCC1,2,4,-2,-2,12,6
CC(O)(C#CCN1CCCC1)c1ccccc1 (stereo not drawn),41*,-21,-9,20,-10,8
COc1cccc(CNC(=O)COC(=O)c2ccc(N3CCCC3=O)cc2)c1,-22,15,-4,2,-7,0
CN(CC(O)COc1ccc(OCC(O)CN(C)C2CCCCC2)cc1)C1CCCCC1 (stereo not drawn),-15,6,-5,18,0,0
c1ccc(-c2ccc(OCCCNC3CCCC3)cc2)cc1,36*,-29,0,-7,14,14
C[C@@H]1CN([C@H](C)CO)S(=O)(=O)c2ccc(C#Cc3ccccc3F)cc2O[C@H]1CN(C)C(=O)c1ccc2c(c1)OCO2,27*,-11,5,10,4,6
CN(CC(=O)N1CCCc2c1c(=O)oc1ccc(O)cc21)Cc1ccccc1,24*,-26,-7,15,3,1
COC(=O)c1cc(NC(=O)Nc2ccccc2)ccc1Cl,22,-12,3,1,12,16*
O=C(C1CCC1)N1CCN(c2cccc(C(F)(F)F)c2)CC1,-23,6,-3,8,-9,2
CCC1Sc2ccc(S(=O)(=O)N3CCN(c4ccccc4)CC3)cc2NC1=O (stereo not drawn),13,-8,-2,9,-12,2
Cc1ccc(CC(=O)OC(C)C(=O)NC2CCCCC2C)cc1C (stereo not drawn),-10,14,-4,21,-24,0
CCN(c1ccccc1)S(=O)(=O)c1ccc(C(=O)NCC(c2cccs2)N(C)C)cc1 (stereo not drawn),36*,-24,-5,11,-10,7
CCOC(=O)C1C(=O)CC(C)(O)C(C(=O)OCC)C1c1ccc(N(CC)CC)cc1 (stereo not drawn),-29,9,-4,9,-1,1
NCCCCNCCCN,62,-29,79*,28,-18,0
C[C@@]12C(=O)Nc3ccc(Br)cc3C(=O)N1[C@H]1c3ccccc3OC[C@@H]1[C@@H]2c1ccccc1,27*,-14,-4,12,-7,0
O=C(O)c1cccc([N+](=O)[O-])c1C(=O)Nc1ccc2ccccc2c1,-21,21,-1,-2,-5,0
CCN1CCc2nc3ccccc3c(C(=O)Nc3ccc(NC(C)=O)cc3)c2C1,-15,17,-1,22,-9,3
O=C1CC(O)(C(F)F)Oc2ccc3ccccc3c21 (stereo not drawn),5,-1,-4,10,0,0
COc1ccc(C(=O)/C=C2\C(=O)Nc3ccc(Br)cc32)cc1,20,12,19*,9,13,4
COc1ccc(-c2cc(=O)c3ccc(O)cc3o2)cc1,-23,24*,1,10,1,0
CC(OC(=O)C1CCN(S(=O)(=O)c2ccc3c(c2)OCCO3)CC1)C(=O)NC1(C#N)CCCCC1 (stereo not drawn),-9,10,-6,28,-14,3
Cc1ccc(S(=O)(=O)N2CCCCC2)cc1NC(=O)CSc1nnc(C2CC2)n1C,-4,-4,-3,-9,-10,0
O=C(Nc1ccc(Cl)c(S(=O)(=O)N2CCOCC2)c1)c1ccc(OCC2CCCO2)cc1 (stereo not drawn),36*,-30,0,-17,24*,11
CC(=O)c1cccc(NC(=O)Nc2ccc3c(c2)N(C)C(=O)CS3)c1,35*,-18,5,-1,8,15

# Screening data as filed in PubChem BioAssay.
